# ChEMBL document CHEMBL2218924, “A broad activity screen in support of a chemogenomic map for kinase signalling research and drug discovery” (Biochem J, 2013)
# Experiments:
# [1] = molecular target: Platelet-derived growth factor receptor alpha (Homo sapiens) (UniProt P16234); conditions: at 10 µM
# [2] = molecular target: Platelet-derived growth factor receptor beta (Homo sapiens) (UniProt P09619); conditions: at 1 µM
# [3] = molecular target: Platelet-derived growth factor receptor beta (Homo sapiens) (UniProt P09619); conditions: at 10 µM
# [4] = molecular target: T1, 3-phosphoinositide-dependent protein kinase 1 (Homo sapiens) (UniProt O15530); conditions: at 1 µM
# T1 sequence (whole entry): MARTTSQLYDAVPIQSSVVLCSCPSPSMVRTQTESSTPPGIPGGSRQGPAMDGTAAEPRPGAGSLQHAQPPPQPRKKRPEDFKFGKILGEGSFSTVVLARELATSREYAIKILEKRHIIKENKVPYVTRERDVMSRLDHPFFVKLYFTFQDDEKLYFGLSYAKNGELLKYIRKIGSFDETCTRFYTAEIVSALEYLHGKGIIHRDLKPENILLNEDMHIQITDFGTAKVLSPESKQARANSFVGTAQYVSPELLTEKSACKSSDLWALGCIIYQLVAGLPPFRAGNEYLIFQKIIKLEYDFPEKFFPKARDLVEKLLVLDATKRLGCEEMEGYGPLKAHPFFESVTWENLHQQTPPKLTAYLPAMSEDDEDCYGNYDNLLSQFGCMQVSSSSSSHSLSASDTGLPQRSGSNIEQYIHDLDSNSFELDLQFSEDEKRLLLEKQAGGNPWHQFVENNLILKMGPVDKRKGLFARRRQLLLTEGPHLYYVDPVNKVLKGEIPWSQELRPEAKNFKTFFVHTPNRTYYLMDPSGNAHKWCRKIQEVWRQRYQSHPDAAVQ
# [5] = molecular target: T1, 3-phosphoinositide-dependent protein kinase 1 (Homo sapiens); conditions: at 10 µM
# [6] = molecular target: cAMP-dependent protein kinase catalytic subunit alpha (Homo sapiens) (UniProt P17612); conditions: at 1 µM
# [7] = molecular target: RAC-alpha serine/threonine-protein kinase (Homo sapiens) (UniProt P31749); conditions: at 1 µM
# Sequence of RAC-alpha serine/threonine-protein kinase (Homo sapiens) (P31749 whole entry): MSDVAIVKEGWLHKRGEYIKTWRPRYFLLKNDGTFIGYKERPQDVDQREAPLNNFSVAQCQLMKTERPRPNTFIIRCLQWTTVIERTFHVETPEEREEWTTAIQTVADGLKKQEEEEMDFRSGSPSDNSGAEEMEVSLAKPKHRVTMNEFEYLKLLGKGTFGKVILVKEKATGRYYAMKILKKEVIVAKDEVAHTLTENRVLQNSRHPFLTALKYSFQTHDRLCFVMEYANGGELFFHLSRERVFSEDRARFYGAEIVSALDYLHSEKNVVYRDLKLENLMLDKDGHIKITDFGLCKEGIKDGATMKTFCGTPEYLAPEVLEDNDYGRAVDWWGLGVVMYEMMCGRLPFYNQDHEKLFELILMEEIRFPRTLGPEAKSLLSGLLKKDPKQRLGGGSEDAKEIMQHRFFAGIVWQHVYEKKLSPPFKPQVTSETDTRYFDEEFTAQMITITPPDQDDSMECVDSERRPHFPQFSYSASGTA
# [8] = molecular target: RAC-alpha serine/threonine-protein kinase (Homo sapiens) (UniProt P31749); conditions: at 10 µM
# [9] = molecular target: RAC-gamma serine/threonine-protein kinase (Homo sapiens) (UniProt Q9Y243); conditions: at 1 µM
# Sequence of RAC-gamma serine/threonine-protein kinase (Homo sapiens) (Q9Y243 whole entry): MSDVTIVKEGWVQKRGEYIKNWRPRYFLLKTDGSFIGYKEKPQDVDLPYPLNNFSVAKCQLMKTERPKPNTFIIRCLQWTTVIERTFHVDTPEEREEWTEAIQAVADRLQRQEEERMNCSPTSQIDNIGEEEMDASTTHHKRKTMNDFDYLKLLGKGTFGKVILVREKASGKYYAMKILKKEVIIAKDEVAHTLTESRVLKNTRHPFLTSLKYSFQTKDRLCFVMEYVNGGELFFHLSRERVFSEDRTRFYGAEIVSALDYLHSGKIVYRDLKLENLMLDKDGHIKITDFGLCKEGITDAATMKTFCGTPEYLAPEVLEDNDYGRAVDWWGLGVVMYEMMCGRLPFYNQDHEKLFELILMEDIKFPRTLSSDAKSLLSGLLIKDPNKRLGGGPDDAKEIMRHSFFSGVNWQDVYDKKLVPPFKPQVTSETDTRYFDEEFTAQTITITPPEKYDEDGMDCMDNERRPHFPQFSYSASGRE
# [10] = molecular target: RAC-gamma serine/threonine-protein kinase (Homo sapiens) (UniProt Q9Y243); conditions: at 10 µM
# [11] = molecular target: Protein kinase C alpha type (Homo sapiens) (UniProt P17252); conditions: at 1 µM
# [12] = molecular target: Protein kinase C alpha type (Homo sapiens) (UniProt P17252); conditions: at 10 µM
# [13] = molecular target: Protein kinase C beta type (Homo sapiens) (UniProt P05771); conditions: at 1 µM
# Sequence of Protein kinase C beta type (Homo sapiens) (P05771 2-671 limits assumed): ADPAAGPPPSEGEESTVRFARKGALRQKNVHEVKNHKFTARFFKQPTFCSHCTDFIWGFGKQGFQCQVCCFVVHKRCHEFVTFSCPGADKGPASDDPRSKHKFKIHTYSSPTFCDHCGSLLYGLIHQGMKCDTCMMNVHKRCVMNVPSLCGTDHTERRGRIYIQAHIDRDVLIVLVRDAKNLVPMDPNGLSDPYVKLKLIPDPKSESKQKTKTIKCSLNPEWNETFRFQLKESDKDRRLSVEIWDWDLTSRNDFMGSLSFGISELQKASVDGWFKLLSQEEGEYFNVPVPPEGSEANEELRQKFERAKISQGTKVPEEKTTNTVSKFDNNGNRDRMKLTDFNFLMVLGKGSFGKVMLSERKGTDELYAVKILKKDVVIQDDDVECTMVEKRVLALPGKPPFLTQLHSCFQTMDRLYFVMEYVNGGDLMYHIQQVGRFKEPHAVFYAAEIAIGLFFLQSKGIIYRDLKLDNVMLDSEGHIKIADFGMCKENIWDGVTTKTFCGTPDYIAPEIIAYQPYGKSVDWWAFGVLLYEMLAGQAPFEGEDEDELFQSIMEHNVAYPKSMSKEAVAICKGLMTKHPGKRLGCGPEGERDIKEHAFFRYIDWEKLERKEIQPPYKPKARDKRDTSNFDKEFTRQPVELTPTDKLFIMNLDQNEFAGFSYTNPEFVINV
# [14] = molecular target: Protein kinase C beta type (Homo sapiens) (UniProt P05771); conditions: at 10 µM
# [15] = molecular target: Protein kinase C beta type (Homo sapiens) (UniProt P05771); conditions: at 1 µM; remark: listed apart in the source
# [16] = molecular target: Protein kinase C beta type (Homo sapiens) (UniProt P05771); conditions: at 10 µM; remark: listed apart in the source
# [17] = molecular target: Protein kinase C gamma type (Homo sapiens) (UniProt P05129); conditions: at 1 µM
# [18] = molecular target: Protein kinase C gamma type (Homo sapiens) (UniProt P05129); conditions: at 10 µM
# [19] = molecular target: Protein kinase C delta type (Homo sapiens) (UniProt Q05655); conditions: at 1 µM
# Sequence of Protein kinase C delta type (Homo sapiens) (Q05655 whole entry, looked up): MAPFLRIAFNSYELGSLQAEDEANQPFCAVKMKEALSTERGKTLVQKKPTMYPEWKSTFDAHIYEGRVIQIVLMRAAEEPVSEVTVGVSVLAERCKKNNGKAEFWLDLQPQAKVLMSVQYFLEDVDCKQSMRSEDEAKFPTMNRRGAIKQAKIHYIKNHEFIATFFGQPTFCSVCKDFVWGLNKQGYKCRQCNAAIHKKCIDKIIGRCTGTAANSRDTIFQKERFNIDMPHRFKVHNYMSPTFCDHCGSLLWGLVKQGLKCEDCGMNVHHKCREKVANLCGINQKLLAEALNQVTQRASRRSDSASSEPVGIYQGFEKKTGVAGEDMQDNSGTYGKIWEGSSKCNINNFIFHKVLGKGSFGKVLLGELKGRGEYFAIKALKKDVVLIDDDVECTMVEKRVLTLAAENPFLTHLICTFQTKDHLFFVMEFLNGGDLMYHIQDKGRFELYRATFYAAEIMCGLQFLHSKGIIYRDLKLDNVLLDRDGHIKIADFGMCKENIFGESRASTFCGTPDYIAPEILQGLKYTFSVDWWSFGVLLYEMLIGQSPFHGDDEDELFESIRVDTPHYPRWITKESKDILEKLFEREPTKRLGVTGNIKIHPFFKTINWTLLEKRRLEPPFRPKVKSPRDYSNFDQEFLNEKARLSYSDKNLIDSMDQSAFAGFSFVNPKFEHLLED
# Sequence of Platelet-derived growth factor receptor beta (Homo sapiens) (P09619 whole entry): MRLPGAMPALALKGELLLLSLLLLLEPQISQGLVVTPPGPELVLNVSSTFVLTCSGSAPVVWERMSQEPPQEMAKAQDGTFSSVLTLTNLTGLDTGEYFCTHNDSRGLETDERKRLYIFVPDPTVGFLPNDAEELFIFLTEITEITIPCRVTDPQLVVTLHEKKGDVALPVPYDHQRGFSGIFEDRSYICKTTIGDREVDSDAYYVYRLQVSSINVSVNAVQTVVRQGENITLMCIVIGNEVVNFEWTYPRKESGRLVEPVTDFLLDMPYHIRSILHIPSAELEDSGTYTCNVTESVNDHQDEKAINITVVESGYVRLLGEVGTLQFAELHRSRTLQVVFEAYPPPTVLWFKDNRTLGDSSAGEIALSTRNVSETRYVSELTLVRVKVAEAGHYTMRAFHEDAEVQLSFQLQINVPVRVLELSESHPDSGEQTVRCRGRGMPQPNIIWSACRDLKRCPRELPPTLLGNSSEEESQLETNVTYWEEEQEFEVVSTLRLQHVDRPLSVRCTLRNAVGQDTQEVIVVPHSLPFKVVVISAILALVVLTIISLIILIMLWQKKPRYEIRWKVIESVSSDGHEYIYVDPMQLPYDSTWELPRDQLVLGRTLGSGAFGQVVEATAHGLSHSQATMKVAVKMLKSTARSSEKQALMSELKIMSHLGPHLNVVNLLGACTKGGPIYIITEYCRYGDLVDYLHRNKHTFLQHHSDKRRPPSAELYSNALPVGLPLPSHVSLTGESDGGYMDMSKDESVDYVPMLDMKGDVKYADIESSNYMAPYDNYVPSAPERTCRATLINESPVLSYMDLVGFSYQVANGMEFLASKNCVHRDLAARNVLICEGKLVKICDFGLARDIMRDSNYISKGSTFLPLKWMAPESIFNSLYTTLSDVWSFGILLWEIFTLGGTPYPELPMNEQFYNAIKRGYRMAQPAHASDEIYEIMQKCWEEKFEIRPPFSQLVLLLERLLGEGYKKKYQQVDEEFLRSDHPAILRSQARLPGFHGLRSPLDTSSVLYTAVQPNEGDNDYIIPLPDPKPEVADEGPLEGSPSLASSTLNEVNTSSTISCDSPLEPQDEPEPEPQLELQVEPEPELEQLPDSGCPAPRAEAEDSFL
structure (smiles),measurement,setting,value
COc1cc2ncnc(Nc3ccc(OCc4ccccc4)cc3)c2cc1OC,residual activity,[1],57%
same,residual activity,[2],106%
same,residual activity,[3],89%
same,residual activity,[4],119%
same,residual activity,[5],114%
same,residual activity,[6],88%
same,residual activity,[7],104%
same,residual activity,[8],122%
same,residual activity,[9],99%
same,residual activity,[10],103%
same,residual activity,[11],117%
same,residual activity,[12],114%
same,residual activity,[13],123%
same,residual activity,[14],106%
same,residual activity,[15],105%
same,residual activity,[16],101%
same,residual activity,[17],105%
same,residual activity,[18],108%
same,residual activity,[19],104%
CCc1nc(-c2ccc(OC)cc2)[nH]c1-c1ccncc1,residual activity,[1],109%
same,residual activity,[2],110%
same,residual activity,[3],108%
same,residual activity,[4],110%
same,residual activity,[5],101%
same,residual activity,[7],113%
same,residual activity,[8],108%
same,residual activity,[12],105%
same,residual activity,[13],127%
same,residual activity,[14],105%
same,residual activity,[17],108%
same,residual activity,[18],108%
same,residual activity,[19],107%
CC(C)[C@H](CO)Nc1nc(Nc2cccc(Cl)c2)c2ncn(C(C)C)c2n1,residual activity,[5],97%
same,residual activity,[10],84%
same,residual activity,[15],120%
same,residual activity,[16],96%
same,residual activity,[17],102%
same,residual activity,[18],101%
CC(C)(C)c1cc(C=C(C#N)C#N)cc(Br)c1O,residual activity,[1],106%
same,residual activity,[2],103%
same,residual activity,[3],103%
same,residual activity,[4],102%
same,residual activity,[7],98%
same,residual activity,[8],102%
same,residual activity,[9],106%
same,residual activity,[10],97%
same,residual activity,[11],106%
same,residual activity,[13],106%
same,residual activity,[14],97%
same,residual activity,[15],108%
same,residual activity,[16],108%
same,residual activity,[17],98%
same,residual activity,[18],103%
same,residual activity,[19],98%
N/C(=N\[N+](=O)[O-])N/N=C\c1ccc(-c2cccc([N+](=O)[O-])c2)o1,residual activity,[1],54%
same,residual activity,[2],100%
same,residual activity,[3],60%
same,residual activity,[9],77%
same,residual activity,[10],77%
same,residual activity,[17],91%
same,residual activity,[18],94%
COc1ccc2c(c1)/C(=C/c1cnc[nH]1)C(=O)N2,residual activity,[1],82%
same,residual activity,[4],76%
same,residual activity,[5],20%
same,residual activity,[19],96%
Cc1cc(Nc2nc(-c3ccccc3)nc3ccccc23)n[nH]1,residual activity,[7],113%
same,residual activity,[8],101%
COc1cc2nccc(Oc3ccc(NC(=O)Nc4cc(C)on4)c(Cl)c3)c2cc1OC,residual activity,[7],97%
same,residual activity,[8],101%
CCCC(=O)Oc1ccc2[nH]c(C(=O)c3cc4ccccc4[nH]3)cc2c1,residual activity,[7],97%
